Assay results taken from the supplement of paper PMC3334620.
In all, about 33,000 sequences were measured (“E-score (-0.5 to 0.5)”: median about -0.053, highest 2% from about 0.37 on). This excerpt belongs to a sample that is enriched for the highest values.

Biological target: Hap1 (UniProt P0CE41)
Experiment: PBM E-score (8-mer binding enrichment) (E-score (-0.5 to 0.5)); higher = stronger / more preferred TF binding
Conditions: protein concentration: 200 nM; construct: GST-DNA-binding domain
Protocol: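 Universal 'all 10-mer' protein binding microarrays (Agilent AMADID 015681) probed with GST-tagged S. cerevisiae TFs (full-length or DBD) made by in vitro transcription/translation (PURExpress), about 100-200 nM. Bound TF was detected with fluorescent anti-GST. Each ungapped 8-mer (which stands for itself and its reverse complement) is scored by the PBM enrichment score (E-score), a modified Wilcoxon-Mann-Whitney statistic from -0.5 to +0.5, computed with the Universal PBM Analysis Suite. Scale: above 0.35 generally sequence-specific binding.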

Chain of UniProt P0CE41 (P0CE41 whole entry): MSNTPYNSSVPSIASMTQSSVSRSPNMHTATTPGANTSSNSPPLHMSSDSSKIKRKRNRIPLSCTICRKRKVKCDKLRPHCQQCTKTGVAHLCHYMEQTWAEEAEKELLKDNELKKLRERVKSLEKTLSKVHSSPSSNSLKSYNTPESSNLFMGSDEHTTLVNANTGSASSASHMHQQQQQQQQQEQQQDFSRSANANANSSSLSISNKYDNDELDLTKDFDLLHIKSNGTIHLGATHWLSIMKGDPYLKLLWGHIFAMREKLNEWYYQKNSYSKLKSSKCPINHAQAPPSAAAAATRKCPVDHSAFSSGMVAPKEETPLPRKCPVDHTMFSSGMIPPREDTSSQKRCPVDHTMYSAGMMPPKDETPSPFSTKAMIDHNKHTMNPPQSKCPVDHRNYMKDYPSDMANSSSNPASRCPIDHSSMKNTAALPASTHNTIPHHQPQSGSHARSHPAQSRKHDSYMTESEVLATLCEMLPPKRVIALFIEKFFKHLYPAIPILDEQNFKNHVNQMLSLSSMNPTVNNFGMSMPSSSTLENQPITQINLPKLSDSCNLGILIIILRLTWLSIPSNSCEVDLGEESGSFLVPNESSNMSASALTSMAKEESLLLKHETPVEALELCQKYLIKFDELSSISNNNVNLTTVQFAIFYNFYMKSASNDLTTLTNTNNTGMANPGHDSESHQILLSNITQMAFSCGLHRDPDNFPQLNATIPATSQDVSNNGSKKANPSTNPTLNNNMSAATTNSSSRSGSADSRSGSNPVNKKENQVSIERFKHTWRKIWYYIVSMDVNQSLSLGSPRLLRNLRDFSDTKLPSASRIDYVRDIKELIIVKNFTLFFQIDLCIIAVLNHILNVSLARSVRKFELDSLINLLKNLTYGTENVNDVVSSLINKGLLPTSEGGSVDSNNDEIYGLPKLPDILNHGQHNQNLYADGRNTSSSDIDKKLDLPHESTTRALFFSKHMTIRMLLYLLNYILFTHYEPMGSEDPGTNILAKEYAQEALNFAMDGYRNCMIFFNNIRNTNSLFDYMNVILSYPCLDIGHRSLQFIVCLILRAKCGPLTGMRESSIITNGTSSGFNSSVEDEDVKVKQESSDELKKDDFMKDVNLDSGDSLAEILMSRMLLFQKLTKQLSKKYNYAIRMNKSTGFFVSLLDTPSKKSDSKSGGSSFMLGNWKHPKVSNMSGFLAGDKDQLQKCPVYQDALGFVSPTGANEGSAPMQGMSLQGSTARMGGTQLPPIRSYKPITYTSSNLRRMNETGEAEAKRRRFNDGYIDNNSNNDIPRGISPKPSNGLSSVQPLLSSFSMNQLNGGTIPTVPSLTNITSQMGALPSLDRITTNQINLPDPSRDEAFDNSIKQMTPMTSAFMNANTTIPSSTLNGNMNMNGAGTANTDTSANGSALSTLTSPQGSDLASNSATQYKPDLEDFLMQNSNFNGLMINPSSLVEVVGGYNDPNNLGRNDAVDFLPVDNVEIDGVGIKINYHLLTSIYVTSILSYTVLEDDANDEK

Sequence	PBM E-score
ACCTGCCG	-0.0501
ATCCGGCC	0.412
AGCCCTTA	-0.128
CCGGGCGA	0.376
CTTCGGAC	0.406
CAAATAAG	0.0685
AGTGGACG	0.0359
CACCCCAC	-0.026
ATGTCCGA	0.463
GCTCGGCC	0.375
ACTCGTCG	-0.172
CTCTCGCA	-0.179
CTCCTCAC	-0.186
GGTCCGCA	0.3
TGCGGAAA	0.213
ACGAGAAA	-0.00338
CGATCTGC	0.156
ATTCGGAG	0.299
CAGTCCGC	0.0912
GGGTCCGA	0.38
ATCTAAAT	0.149
TAACCGGA	0.417
ACCCGAAT	0.314
CTGCTGGA	-0.231
CTCCGATC	0.311

Sequence	PBM E-score
GCCCCGGA	0.391
CCGCTATA	0.27
ATTATCGC	0.132
GTCCGTGA	0.303
ATCCTCTC	-0.186
CGAAAAAC	0.169
AGGGAATA	0.127
AGCTGTGC	-0.224
GCCTTTTA	-0.0799
ATCCGCCA	0.181
ACGTACTG	-0.144
CAGCCGGA	0.33
GATCGGAA	0.325
ACGGCTGG	0.00715
ACTAGGCG	-0.0773
CTTCGGCC	0.309
CGGCGTTA	0.476
CCCGACAA	0.311
ACGGTATC	0.113
AACCGGCA	0.158
ACCGGGGG	0.379
GACAGCAA	-0.221
ATCTCTTC	-0.0222
ATAGCCGA	0.372
CCCCCGAA	0.312

Sequence	PBM E-score
AGATTTAC	-0.103
GCGAGAAA	0.116
GCTGATTA	-0.00254
CCGGAGGA	0.432
AACCTCGC	-0.0117
GCGAACGA	0.00245
ATTATCCC	0.0666
ATCAGTAG	-0.276
CCGGAAAC	0.426
GCGCCGAA	0.359
GCACTCGC	-0.0299
GCTTTTAC	0.14
CCGGTCCA	0.237
ATTTTTGA	-0.132
ACGCGAAA	-0.00838
AAATAACC	0.0225
CATGCCGA	0.17
CGAGCGGA	0.37
ACGGGCGA	0.333
AAGTGCAC	-0.0983
CGCCGGAC	0.409
AATGGGGC	-0.188
CAAGCTCC	0.00322
ACCCCGGG	0.357
GGATAAAA	0.261

Sequence	PBM E-score
AAACTGCC	-0.0803
CATCCGGA	0.423
CGTGAAAC	-0.0905
CGCATCCA	-0.0122
ACGCCAAA	-0.08
CACCGGAA	0.398
GCCAATAA	-0.0084
GACCGGTA	0.243
ACCGGAGT	0.4
AGATCGGG	0.153
GCCCCGTA	0.0466
GTGAGCAC	-0.232
GCCCGGGA	0.316
TTCGTAAA	-0.199
GCGGCAAA	0.202
AAGCCGAC	0.298
AAGTTAGG	-0.0844
CTAACTCC	0.403
AACGGATT	0.338
ATTATCGG	0.432
CAAGTCCA	-0.222
TTCCGGAA	0.466
GTGCGAGA	-0.179
CTGCACTA	0.0173
ATTCCCGG	0.395

Sequence	PBM E-score
TCGGCCCA	0.304
ATCCGCAC	0.21
CGGCCGTA	0.417
CCGATCCG	0.438
CCCGGACC	0.361
ACCCGGTC	0.222
ATCCCCGA	0.44
GGACCGGA	0.406
CAGTAGAA	-0.229
ACACACCC	0.117
GGGGCGTA	0.00742
ATTTACCG	0.376
AAATGCTC	0.0505
AGCACGAC	-0.133
CGGATGTA	0.427
ACGATACC	0.179
CCCCGGGA	0.348
CCGGCCTC	0.182
AACGGACT	0.337
CGCCCGGA	0.4
AGTCCCTC	-0.175
CCCCGAAC	0.291
AATCCCGC	0.257
GCGGATTA	0.189
CGATATCA	0.234

Sequence	PBM E-score
CATGTCCG	0.372
ACTCCCCG	0.283
GCCTTAGA	-0.04
ATTCCAAG	-0.177
ATCGGAAT	0.363
GAGGGCGA	0.0665
ACAAACGA	-0.145
CGGAAACA	0.384
CCGACGGA	0.386
GCCCGGCC	0.329
TCTCCAGA	-0.0567
CATAGCCA	-0.139
ACGGGTAT	0.0846
GAGAATGC	0.0329
AGGAGTTA	0.292
ACCGGTAG	0.228
TCCGAGGA	0.384
CGCCCGCA	0.189
GGATCGGA	0.384
AGTTTCCC	-0.0919
CTCGGATC	0.383
TAGTAGCA	-0.123
GACCGAGC	0.375
GGCTCTAC	0.0591
CGAGATAC	0.188

Sequence	PBM E-score
AAGCAGCT	-0.114
CCTCCGCA	0.173
TGGGACCA	-0.19
CCGCCGGC	0.373
CTCCGCAG	0.216
CGAGATGC	-0.0846
CGGATTAG	0.305
TGCGGACA	0.22
CCGTCCGA	0.399
ATGACCGC	0.197
CCGCCGTC	0.151
TCCAAGGA	0.0272
TAGCACTA	-0.326
CCGGCTAA	0.331
ACTCCCGG	0.378
ATTCCGCC	0.295
CCGAAGTA	0.365
CTACCGAG	0.139
CGTTCGTA	0.0644
GATCCGCC	0.29
AAAAGCCC	0.138
AACCGAAT	0.301
